Assay results taken from PubChem BioAssay (NCATS).
Inconclusive results are not listed. A call without a number means that no potency is given here. The source made the active and inactive calls. Calls come from the whole dose curve; as a rule, active = well fitted inhibition curve with a large enough effect; inconclusive = small, poorly fitted or top-dose-only effect; inactive = flat fitted curve, though single readings scatter.

How the values were obtained:
Experiment in all cases: qHTS profiling for inhibitors of Plasmodium falciparum proliferation (AID 504749); note: nearly all actives have a fitted effect of over 60% in size
Settings in all cases: P. falciparum in erythrocytes, SYBR Green DNA, 72 h; series mostly up to 28.7 µM
[1] = test system: HB3
Method in brief: (§1)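 Fluorescence of SYBR Green-bound parasite DNA, read at 485/535 nm, served as the growth measure. Infected erythrocytes were cultured with compound 72 h; artemisinin (0.29 uM) and DMSO wells defined the normalization range.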

[2] = test system: PC26
Method in brief: as §1

[3] = test system: ICS
Method in brief: as §1

[4] = test system: N140
Method in brief: as §1

[5] = test system: JCK
Method in brief: as §1

[6] = test system: P93_24
Method in brief: as §1

[7] = test system: P94_40
Method in brief: as §1

[8] = test system: PAD
Method in brief: as §1

[9] = test system: PC15
Method in brief: as §1

[10] = test system: PC49
Method in brief: as §1
Potency is the fitted concentration of half-maximal effect.

| Structure (SMILES) | Potency [1] | Potency [2] | Potency [3] | Potency [4] | Potency [5] | Potency [6] | Potency [7] | Potency [8] | Potency [9] | Potency [10] |
| --- | --- | --- | --- | --- | --- | --- | --- | --- | --- | --- |
| Cn1ccc2cc3c(cc21)CCN3C(=O)Nc1cccnc1 | inactive | 13.5 µM (active) |  |  |  |  |  |  |  |  |
| CN(C)CCC=C1c2ccccc2C=Cc2ccccc21 | inactive |  | 8.91 µM (active) | inactive |  |  |  |  |  |  |
| O=C1N(c2ccccc2)c2ccccc2C1(Cc1ccncc1)Cc1ccncc1 | inactive | inactive |  | inactive | inactive | inactive | inactive | inactive | inactive | inactive |
| CN(C)CCOC(c1ccccc1)c1ccccc1 | inactive |  |  |  | inactive |  |  | inactive |  | inactive |
| O=c1[nH]cc(F)c(=O)[nH]1 |  |  |  |  | inactive |  |  |  |  | inactive |
| CCC1(c2ccccc2)C(=O)NCNC1=O | inactive | inactive |  | inactive | inactive | inactive | inactive | inactive | inactive | inactive |
| CC[C@@]1(O)C(=O)OCc2c1cc1n(c2=O)Cc2cc3c(CN(C)C)c(O)ccc3nc2-1 |  |  | 7.94 µM (active) |  |  | 4.47 µM (active) | 2.82 µM (active) |  | inactive | inactive |
| O=C1c2c(O)ccc(O)c2C(=O)c2c(NCCNCCO)ccc(NCCNCCO)c21 | 3.16 µM (active) | 6.42 µM (active) | 1.58 µM (active) | 2.24 µM (active) |  | 1.78 µM (active) | 1.58 µM (active) | 2 µM (active) |  | inactive |
| CC(C)NCC(O)COc1ccc(CCOCC2CC2)cc1 (centres undefined) |  |  | 5.01 µM (active) |  | inactive |  |  |  |  | inactive |
| Nc1c2c(nc3ccccc13)CCCC2 |  |  |  |  | inactive |  |  |  | 12.6 µM (active) | inactive |
| NC12CC3CC(CC(C3)C1)C2 | inactive | inactive | inactive | inactive |  | inactive | inactive | inactive |  | inactive |
| O=C(c1ccc(OCCN2CCCCC2)cc1)c1c(-c2ccc(O)cc2)sc2cc(O)ccc12 | 7.08 µM (active) |  | 2 µM (active) | 11.2 µM (active) |  | 8.91 µM (active) | 7.94 µM (active) |  |  |  |
| NCCc1cnc[nH]1 | inactive | inactive | inactive | inactive | inactive | inactive | inactive |  | inactive |  |
| CC(CCc1ccc(O)cc1)NCCc1ccc(O)c(O)c1 (centres undefined) | inactive | inactive | inactive | inactive | inactive | inactive | inactive | inactive |  | inactive |
| O=c1c(-c2ccc(O)cc2)coc2cc(O)cc(O)c12 | inactive |  | inactive | inactive | inactive | inactive | inactive | inactive | inactive | inactive |
| Clc1ccc2c(c1)C(N1CCNCC1)=Nc1ccccc1O2 |  | inactive |  |  | inactive |  |  |  |  | inactive |
| O=c1c(O)c(-c2ccc(O)c(O)c2)oc2cc(O)cc(O)c12 |  |  | 7.94 µM (active) | inactive | inactive |  |  | 1.78 µM (active) |  | inactive |
| CC1(CN2CCC(n3c(=O)[nH]c4ccccc43)CC2)OCc2ccccc2-n2cccc21 (centres undefined) |  | 12 µM (active) | 3.98 µM (active) | 12.6 µM (active) | inactive | 11.2 µM (active) | 10 µM (active) | 8.91 µM (active) | 7.94 µM (active) | inactive |
| CCOC(=O)Nc1ccc(NCc2ccc(F)cc2)nc1N | 8.91 µM (active) | 19 µM (active) | 6.31 µM (active) | 10 µM (active) | 14.1 µM (active) |  |  | 10 µM (active) |  |  |
| Clc1ccc(C(c2ccccc2Cl)C(Cl)Cl)cc1 (centres undefined) | inactive |  |  | inactive | inactive | inactive | inactive | inactive | inactive | inactive |

| Structure (SMILES) | Potency [1] | Potency [2] | Potency [3] | Potency [4] | Potency [5] | Potency [6] | Potency [7] | Potency [8] | Potency [9] | Potency [10] |
| --- | --- | --- | --- | --- | --- | --- | --- | --- | --- | --- |
| COc1ccccc1N1CCN(CC(O)COc2cccc3ccccc23)CC1 (centres undefined) | inactive | inactive |  | inactive | inactive | inactive | inactive | inactive | inactive | inactive |
| Cc1cc(C(C)(C)C)cc(C)c1CC1=NCCN1 | inactive | inactive | inactive | inactive | inactive |  | inactive | inactive | inactive | inactive |
| COc1nc(C)nc(Cl)c1NC1=NCCN1 | inactive | inactive | inactive | inactive | inactive |  | inactive | inactive | inactive | inactive |
| CN(CCOc1ccc(NS(C)(=O)=O)cc1)CCc1ccc(NS(C)(=O)=O)cc1 | inactive | inactive | inactive | inactive | inactive |  | inactive | inactive | inactive | inactive |
| CN1CCC(=C2c3ccccc3C=Cc3ccccc32)CC1 | inactive | inactive |  | inactive | inactive | inactive | inactive | inactive | inactive | inactive |
| O=C(Nc1ccc([N+](=O)[O-])cc1Cl)c1cc(Cl)ccc1O |  | inactive | 0.631 µM (active) | 0.631 µM (active) | inactive |  |  | 0.631 µM (active) |  | inactive |
| CC(COc1ccccc1)N(CCCl)Cc1ccccc1 (centres undefined) | inactive |  | 11.2 µM (active) |  | inactive |  |  | inactive | inactive | inactive |
| O=C(c1ccc(F)cc1)C1CCN(CCn2c(=O)[nH]c3ccccc3c2=O)CC1 | inactive | inactive | inactive | inactive | inactive | inactive |  | inactive | inactive | inactive |
| CC#C[C@]1(O)CC[C@H]2[C@@H]3CCC4=CC(=O)CCC4=C3[C@@H](c3ccc(N(C)C)cc3)C[C@@]21C | 12.6 µM (active) | 13.5 µM (active) | 4.47 µM (active) | 8.91 µM (active) |  | 11.2 µM (active) |  | 10 µM (active) | 12.6 µM (active) |  |
| CC(C)(Oc1ccc(C2CC2(Cl)Cl)cc1)C(=O)O (centres undefined) | inactive | inactive | inactive | inactive | inactive | inactive | inactive | inactive |  | inactive |
| COc1ccccc1OCCNCC(O)COc1cccc2[nH]c3ccccc3c12 (centres undefined) | inactive |  | 7.08 µM (active) | 12.6 µM (active) |  |  | 10 µM (active) |  |  |  |
| COc1ccc(CCN(C)CCCC(C#N)(c2ccc(OC)c(OC)c2)C(C)C)cc1OC (centres undefined) | inactive |  |  | inactive | inactive |  |  | inactive | inactive | inactive |
| Cn1c(=O)c2[nH]cnc2n(C)c1=O | inactive | inactive | inactive | inactive | inactive | inactive | inactive |  | inactive | inactive |
| CCCCc1oc2ccccc2c1C(=O)c1cc(I)c(OCCN(CC)CC)c(I)c1 | 11.2 µM (active) | 9.53 µM (active) | 3.55 µM (active) | 5.01 µM (active) |  | 3.55 µM (active) | 3.55 µM (active) | 6.31 µM (active) | 11.2 µM (active) |  |
| CN1CCC(=C2c3ccccc3CC(=O)c3sccc32)CC1 | inactive |  |  |  |  |  |  |  | inactive | inactive |
| CNCCCC12CCC(c3ccccc31)c1ccccc12 | inactive |  |  | inactive | inactive |  |  | inactive |  | inactive |
| CN(Cc1cnc2nc(N)nc(N)c2n1)c1ccc(C(=O)N[C@@H](CCC(=O)O)C(=O)O)cc1 | 0.141 µM (active) | inactive | 0.112 µM (active) | inactive |  |  | 0.178 µM (active) |  | 0.224 µM (active) | 0.178 µM (active) |
| Cc1ccc(-c2cc(C(F)(F)F)nn2-c2ccc(S(N)(=O)=O)cc2)cc1 | inactive | 9.53 µM (active) |  |  | inactive |  |  |  |  | inactive |
| OCCN1CCN(CCCN2c3ccccc3Sc3ccc(C(F)(F)F)cc32)CC1 | 11.2 µM (active) | 6.75 µM (active) | 1.58 µM (active) | 7.08 µM (active) |  | 6.31 µM (active) | 11.2 µM (active) | 7.94 µM (active) | 11.2 µM (active) |  |
